Bioassay records deposited in PubChem by The Scripps Research Institute Molecular Screening Center.
Hits are enriched below; roughly 4.8% of the tested compounds scored in any of these assays.
SMARCA2 activ: SMARCA2 (BRM) function activators, primary screen, cell-based, luminescence, high throughput; MG213 cells, MMTV-luciferase reporter, dexamethasone, overnight; activation, % at 9.1 µM; hit rate 1% among 370,000; AID 652017, 2013; in the data active means activation above about 7.8%
hgDAF12 agonist: H. glycines DAF-12 receptor agonists, primary screen, cell-based, luminescence, HEK293, GAL4 fusion, UAS-luciferase; Nuclear hormone receptor DAF-12 (Heterodera glycines), GAL4 fusion; HEK293 GAL4-hgDAF12 UAS-luciferase reporter, agonist luminescence; normalized to butyrate control; activation, % at 6.8 µM; hit rate 1.8% among 370,000;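 active means activation above a cutoff set at the mean of all screened compounds plus 3 SD, cut at about 10% in these data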
DAX1 inh-1: DAX1 (NR0B1) inhibitors, primary screen, cell-based, HEK293, Gal4-DAX1, luciferase luminescence; Nuclear receptor subfamily 0 group B member 1 (Homo sapiens), P51843; HEK293 Gal4-DAX1 luciferase reporter; inhibition, % at 6.75 µM; hit rate 0.99% among 340,000; AID 504766, 2011;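 active means inhibition above the mean over all tested compounds plus 3 SD, cut at about 4.2% in these data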;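 further: inhibition shows as a rise in luminescence from relieved DAX1 repression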
Target sequence (P51843 207-470 limits assumed): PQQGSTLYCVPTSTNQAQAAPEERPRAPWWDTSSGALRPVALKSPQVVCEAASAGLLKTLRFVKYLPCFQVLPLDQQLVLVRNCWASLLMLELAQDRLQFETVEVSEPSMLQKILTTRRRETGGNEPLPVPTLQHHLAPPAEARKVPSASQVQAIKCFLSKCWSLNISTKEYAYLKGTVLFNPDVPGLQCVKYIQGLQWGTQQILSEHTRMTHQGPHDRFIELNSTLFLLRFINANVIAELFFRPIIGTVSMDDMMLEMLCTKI
DAX1 inh-2: DAX1 (NR0B1) inhibitors on StAR promoter, primary screen, cell-based, luminescence, SF-1 (NR5A1), full-length DAX-1 | HEK293T StAR-luciferase reporter, SF-1/DAX-1 repression relief | inhibition, % at 6.8 µM | hit rate 1.1% among 370,000;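 active means inhibition above the mean over all tested compounds plus 3 SD, cut at about 3.6% in these data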;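 further: higher inhibition means more luminescence from relief of DAX-1 repression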
hcDAF12 agonist: H. contortus DAF-12 nuclear receptor activators, primary screen, cell-based, luminescence, HEK293, lit1-tk-luc reporter | HEK293 hcDAF-12 lit1-tk-luc reporter; 0% DMSO, 100% Δ7-dafachronic acid | activation, % at 6.8 µM | hit rate 1.4% among 370,000 | AID 652067, 2013;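 active means activation above the mean of all tested compounds plus 3 SD, cut at about 5.5% in these data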
ssDAF12 agonist: S. stercoralis DAF-12 nuclear receptor activators, primary screen, cell-based, luminescence, HEK293, GRIP1 co-expression, lit1-tk-luc. hit rate 1% among 370,000. Nuclear hormone receptor DAF-12 (Strongyloides stercoralis). activation, % at 6.8 µM. HEK293 ssDAF-12/GRIP1 lit1-tk-luc reporter; % of 3 µM dafachronic acid response;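 active means activation above the mean over all tested compounds plus 3 SD, cut at about 0.9% in these data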
A number is an active result; . = inactive; / = no result given.

SMILES	SMARCA2 activ	hgDAF12 agonist	DAX1 inh-1	DAX1 inh-2	hcDAF12 agonist	ssDAF12 agonist
O=C(Nc1ccc2ccccc2c1)OC1CCS(=O)(=O)C1 (configuration not stated)	.	.	/	.	.	2.1
Cc1ccc2nc(-c3ccccc3)cc(C(=O)NCC3CCCO3)c2c1 (configuration not stated)	.	.	/	.	.	.
Clc1cccc(Cl)c1NC1=NCCC1	.	.	.	.	.	.
O=C(CSc1ccccc1)NCCc1ccccc1	.	.	5.6	.	.	.
CCCC(C(=O)O)N1C(=O)/C(=C2\C(=O)N(C)c3ccccc32)SC1=S (configuration not stated)	.	.	.	.	.	.
Clc1ccc(OCCCCSc2ncccn2)cc1	.	.	.	.	.	.
O=C(CCN1C(=O)C2C3CCC(C3)C2C1=O)Nc1ccccc1C(F)(F)F (configuration not stated)	.	.	.	.	.	6.0
O/N=C(\c1ccccc1)C(O)c1ccccc1 (configuration not stated)	.	.	.	.	.	.
Nc1ccc(-c2nc3cc(N)ccc3o2)cc1	.	11.2	.	.	.	.
COCCCN(C(=S)Nc1cc(C)cc(C)c1)C(C)c1ccncc1 (configuration not stated)	.	.	.	.	.	0.9
COc1ccc(C(=O)NCC(=O)OCC(=O)Nc2sccc2C#N)cc1OC	.	.	6.4	.	.	1.1
CS(=O)(=O)Cc1ccc(C(=O)NC2CCN(Cc3ccccc3)C2)cc1 (configuration not stated)	.	.	4.2	.	.	.
Cn1c(O)c(C2=c3ccccc3=NC2=O)sc1=Nc1ccc(Cl)cc1	.	.	.	.	.	.
Cc1ccc(N(CC(=O)N/N=C/c2cccc(Br)c2)S(C)(=O)=O)cc1	.	.	.	.	.	1.4
Cc1ccccc1OCC(=O)OCC(=O)NCc1ccc2c(c1)OCO2	.	.	.	.	.	1.2
CCCOCc1ccc(O)c2ncccc12	.	12	.	.	.	.
CCCCNC(=O)CCC(=O)Nc1ccc2nc(N3CCOCC3)cc(C)c2c1	.	.	.	.	.	.
CCN(CC)S(=O)(=O)c1ccc(F)c(C(=O)NCCCN2CCOCC2)c1	.	.	.	.	.	.
O=C(O)c1ccc2c(c1)SC1=NS(=O)(=O)CCN12	.	.	.	.	.	.
CCc1ccc(-c2nc(CN3CCC(C(=O)NCc4ccc(F)cc4)CC3)c(C)o2)cc1	.	.	.	.	.	.
Cc1cc(C)cc(-n2c(=O)c3sccc3n(CC(=O)NCc3ccco3)c2=O)c1	.	.	.	.	.	.
CCCCNC(=O)C1(C)CCCCN1C(=O)c1cc(OC)ccc1Br (configuration not stated)	.	.	/	.	.	.
CCOc1ccc(C)cc1-n1nc2ccccc2n1	.	.	.	.	.	.
N#CCC(=O)Nc1ccc(C(=O)OCC(=O)NC(=O)Nc2ccc3c(c2)OCCO3)cc1	.	.	.	4.2	.	.
CN(C)c1ccc(-c2nc3cc(N)ccc3o2)cc1	.	10.9	.	.	5.8	.
SMILES	SMARCA2 activ	hgDAF12 agonist	DAX1 inh-1	DAX1 inh-2	hcDAF12 agonist	ssDAF12 agonist
CCCc1cc(=O)oc2cc(C)cc(OCC(=O)NCCCn3ccnc3)c12	.	.	.	.	.	.
O=C(NC1CCS(=O)(=O)C1)c1c(NC(=O)C2COc3ccccc3O2)sc2c1CCCC2 (configuration not stated)	.	.	.	.	.	.
O=C(NCC(=O)N1CCCCCCC1)c1ccc(Br)o1	.	.	6.0	.	.	.
O=C(/C=C/c1cccs1)Nc1cccc(NC(=O)/C=C/c2cccs2)n1	.	.	.	.	.	.
Cc1nnc(SCC(=O)NNC(=O)c2ccc(F)cc2)n1Cc1ccccc1	.	.	4.5	.	.	1.4
CNC(=O)c1ncnnc1N(C)C(=O)NCc1ccccc1	.	.	9.6	.	.	.
O=C(COC(=O)C1COc2ccccc2O1)NC(=O)Nc1ccc2c(c1)OCCO2 (configuration not stated)	.	.	.	.	5.8	.
C[C@H]1CCC/C=C/[C@@H]2C[C@H](O)C[C@H]2[C@H](O)[C@H](S(=O)c2ccc(O)cc2)CC(=O)O1 (some centres not stated)	.	.	.	6.3	.	.
Cc1cc(C(=O)Nc2ccc(Cl)cc2)on1	.	.	.	.	.	.
Nc1c(C(=O)N2CCCC2)sc2nc3c(cc12)CCCCCC3	.	.	.	.	.	.
Cc1ccc(S(=O)(=O)Nc2ccc3c(c2)OCCO3)cc1	.	.	.	.	.	.
Cc1ccc(S(=O)(=O)NCc2cn3c(C)csc3n2)cc1	.	.	.	.	.	.
Nc1ccccc1-c1nnc(-c2ccccc2N)n1N	.	.	.	.	6.0	2.0
Clc1ccc(Cl)c(-c2nn3c(COc4ccccc4)nnc3s2)c1	.	.	.	.	.	1.4
O=S1(=O)c2ccccc2-c2c(nnn2CC2CCCCC2)CN1C1CC1	.	.	/	.	.	.
Cc1c(Cl)cccc1N1C(=O)CC(NNC(=O)c2cccs2)C1=O (configuration not stated)	.	10.4	.	.	.	.
CC(C)N1CCN(Cc2ccc(-c3ccccc3)cc2)CC1CCO (configuration not stated)	.	.	.	.	.	.
CC(OC(=O)/C(C#N)=C/c1ccco1)C(=O)N(C)c1ccccc1 (configuration not stated)	.	.	.	.	.	2.5
Cc1ccccc1Cn1nc(C)c(NC(=O)c2sc3ccccc3c2Cl)c1C	.	.	.	.	.	.
O=C(NC(=S)Nc1cccc(C(F)(F)F)c1)c1ccc2nonc2c1	.	.	/	.	.	.
NCCCn1c(C(=O)c2cc(Cl)c(N)c(Cl)c2)c2ccc(C(F)(F)F)cc2[n+]1[O-]	.	.	.	.	6.5	.
